# Measured values taken from PubChem BioAssay AID687016 (The Scripps Research Institute Molecular Screening Center, 2013).
# Several values for one entry are separate records, joined by “and”; a condition that tells them apart may be missing. Equal entries are not always repeated. Hit rate of the full screen: of about 370,000 compounds, about 2,800 (0.76%) were called active. Cut-off read from the data, not from the text of the source: active = inhibition above about 21%; inactive = the rest. For the sample, actives were picked, then their nearest neighbours and some compounds at random.
# Molecular target: E3 ubiquitin-protein ligase UHRF1 (Homo sapiens) (UniProt Q96T88)
# Assay: blockers of UHRF1 binding to methyl-oligo – biochemical, TR-FRET, human UHRF1, single concentration, counter-screen for MBD2 inhibitor project, primary screen (AID 687016);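 note: UHRF1 SRA domain binding a hemimethylated CpG hairpin DNA probe; 0% = median of test compound wells and 100% = reference inhibitor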
# Details: UHRF1 binding to methylated oligo, at 4.4 µM, stronger effect = higher value
# Chain of E3 ubiquitin-protein ligase UHRF1 (Homo sapiens) (Q96T88 whole entry, looked up, the tested form may be a part): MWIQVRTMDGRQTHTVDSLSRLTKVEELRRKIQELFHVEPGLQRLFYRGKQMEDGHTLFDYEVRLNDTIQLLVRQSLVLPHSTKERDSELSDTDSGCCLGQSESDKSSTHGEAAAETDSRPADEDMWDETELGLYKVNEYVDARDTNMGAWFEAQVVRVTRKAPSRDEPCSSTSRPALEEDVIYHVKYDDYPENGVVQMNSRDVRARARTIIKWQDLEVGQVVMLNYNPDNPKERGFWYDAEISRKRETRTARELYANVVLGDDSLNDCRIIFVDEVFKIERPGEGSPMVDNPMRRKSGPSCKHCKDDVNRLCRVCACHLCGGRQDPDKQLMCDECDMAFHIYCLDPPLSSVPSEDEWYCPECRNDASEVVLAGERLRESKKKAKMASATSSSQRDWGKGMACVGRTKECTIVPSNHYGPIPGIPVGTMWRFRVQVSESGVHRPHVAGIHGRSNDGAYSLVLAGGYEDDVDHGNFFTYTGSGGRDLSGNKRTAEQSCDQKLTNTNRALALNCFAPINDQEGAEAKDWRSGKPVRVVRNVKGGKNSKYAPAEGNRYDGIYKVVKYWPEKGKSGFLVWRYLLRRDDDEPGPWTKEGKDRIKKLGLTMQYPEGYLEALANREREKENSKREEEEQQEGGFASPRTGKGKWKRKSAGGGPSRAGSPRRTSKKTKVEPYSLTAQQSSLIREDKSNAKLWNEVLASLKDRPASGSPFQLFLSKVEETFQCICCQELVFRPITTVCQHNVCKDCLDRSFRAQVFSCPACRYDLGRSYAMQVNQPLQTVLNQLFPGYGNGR
row,Structure (SMILES),inhibition
1,Cc1c(CN2CCC(C)CC2)c(=O)n(-c2ccccc2)n1C,2.11% (inactive)
2,Cc1cc2c(cc1C)N(Cc1ccccc1)C1=NCCCN12,-2.05% (inactive)
3,C[C@@H]1COc2cccc(N3CCCC3)c2S(=O)(=O)N1C,0.4% (inactive)
4,CC[C@@]1(C(=O)OC)N[C@H](CN(C)C(C)=O)[C@@H]2C(=O)N(C)C(=O)[C@@H]21,4.65% (inactive)
5,Cc1cc(NS(=O)(=O)c2ccc(NC(=O)CSc3nnc(SCc4ccc(F)cc4)s3)cc2)nc(C)n1,3.58% (inactive)
6,COc1cccc(CNC(=O)C2CCCN(c3nc4ccccc4o3)C2)c1OC (stereo not drawn),3.57% (inactive)
7,CCCCNC(=O)C[C@H]1C[C@@]2(C(=O)OC)C(=C[C@H](COCc3ccccc3)O[C@@H]2C)N(Cc2ccc(Cl)cc2Cl)C1=O,1.55% (inactive)
8,COc1ccc(S(=O)(=O)N2CCc3ccccc32)cc1C(=O)Nc1cc(S(C)(=O)=O)ccc1Cl,21.6% (active)
9,COc1cccc(NC(=O)c2cc(S(=O)(=O)N3CCc4ccccc43)cn2C)c1,-1% (inactive)
10,COC(=O)c1c(-c2ccc(C)cc2)csc1N,28.4% (active)
11,CCOC(=O)[C@@]12CN(C(=O)OC(C)(C)C)CC=C1N(Cc1ccc(OC)cc1)C(=O)[C@H]2CC(=O)NCc1ccc(OC)c(OC)c1,-2.61% (inactive)
12,O=C(COC(=O)c1ccccc1C(=O)N1CCN(c2ccccc2)CC1)NCc1ccccc1,-3.11% (inactive)
13,Cc1c(NC(=S)Nc2ccccc2)c(=O)n(-c2ccccc2)n1C,-4.22% (inactive)
14,CCC(CO)Nc1cccc2c1S(=O)(=O)N(Cc1cn(Cc3ccccc3C(F)(F)F)nn1)Cc1ccccc1O2 (stereo not drawn),2.09% (inactive)
15,Cc1ccc(NC(=O)C2CCCN(S(=O)(=O)c3c(C)noc3C)C2)c(C)c1 (stereo not drawn),-1.46% (inactive)
16,O=C(CSc1nc2ccccc2s1)NN=Cc1ccc(O)cc1O,-4.05% (inactive)
17,CCC[C@H]1C(=O)CC[C@@]23CCCN2C(=O)CCC[C@@H]13,-3.81% (inactive)
18,CN(CCOc1ccc(CC2SC(=O)NC2=O)cc1)c1ccccn1 (stereo not drawn),0.45% (inactive) and -0.75% (inactive)
19,CCOC(=O)[C@]12CCCC3=C1N(CCC3)C(=O)[C@@H](CC(=O)N1CCSCC1)C2,-0.01% (inactive)
20,COc1ccc(CSc2nnc(SCC(=O)Nc3ccccc3C(F)(F)F)s2)cc1,2.07% (inactive)
21,Cc1cc(/C=N/n2cnnc2)c(C)n1-c1cccc(C(=O)O)c1,60% (active)
22,CCOC(=O)c1csc(NC(=O)C2CCCN(S(=O)(=O)c3ccc(Cl)s3)C2)n1 (stereo not drawn),0.11% (inactive)
23,COc1ccccc1C(=O)CSc1nnc(-c2ccccn2)n1-c1ccccc1,0.85% (inactive)
